This excerpt belongs to a sample that is enriched for hits.
ROS inducer: inducers of reactive oxygen species in cancer cells; U2OS ROS induction, H2DCF-DA fluorescence; ROS induction (% of piperlongumine), % at 10 µM; 2% of 46,000 active; AID 624156; in the data active = ROS induction above about 79%, passing the limit was not always enough; inconclusive = no clear call, values can overlap the other calls
MITF inh: MITF inhibition | TRPM1 promoter luciferase, luminescence, 24 h | inhibition, % (no concentration beside the values) | 0.28% of 37,000 active | AID 2240; in the data active = inhibition above about 85%; inconclusive = no clear call, values can overlap the other calls; inactive = below about 68%;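 also: human melanocyte line stably carrying TRPM1 promoter luciferase reporter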
YB-1 expr inh: YB-1 expression inhibition; 0.37% of 30,000 active; U2OS, qRT-PCR YB-1 vs CDIP delta delta Cp, 16 h; hits give high values; zero = DMSO, each unit about twofold; delta delta Cp (YB-1 minus CDIP) (concentration not given with the values);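 active = delta delta Cp rounded down to an integer at or above 3, about 3 SD of DMSO wells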;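 also: higher means less YB-1 transcript or more CDIP transcript relative to DMSO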
NOMO-1 viab: STK33 inhibitor candidate reducing NOMO-1 cell viability | inhibition, % (test concentration not listed) | AID 2330 | 7.5% of 37,000 active | NOMO-1 AML viability, CellTiter-Glo luminescence, 72 h; in the data active = inhibition above about 80%; inconclusive = no clear call, values can overlap the other calls
PD-1 reverse act: activators reversing PD-1 mediated T-cell inhibition; primary human CD4 T cells, PD-L1 beads, CellTiter-Glo 96 h; activation, % (no concentration beside the values); 29,000 tested, under 10 active; call rule not given here
Of the large screens only hits and unclear results are named; the others gave an inactive call.

Cc1ccc(C(O)(COC(=O)C(C)C)COC(=O)C(C)C)c(O)c1	NOMO-1 viab 117.5
O=C(CSc1nc2ccccc2c(=O)n1-c1cccc(Cl)c1)Nc1cccc(Cl)c1	none (no result: YB-1 expr inh)
O=C(NCc1cccc(Cl)c1)c1cnc2ccccn2c1=O	none (no result: MITF inh, YB-1 expr inh, NOMO-1 viab, PD-1 reverse act)
Nc1ncnc(Oc2cccc3cccnc23)c1[N+](=O)[O-]	NOMO-1 viab 107.7 (no result: YB-1 expr inh)
N#Cc1nn(-c2ccccc2)c(=O)[nH]c1=O	none (no result: MITF inh, YB-1 expr inh, NOMO-1 viab, PD-1 reverse act)
CC(C)NC(=O)Nc1ccc2c(c1)CC(=O)N([C@@H](C)CO)C[C@@H](C)[C@@H](CN(C)Cc1ccc(-c3ccccc3)cc1)O2	NOMO-1 viab 94
O=C(CCCCCCC(=O)Nc1ccccc1O)N/N=C/c1ccc(O)c(F)c1	none (no result: MITF inh, NOMO-1 viab, PD-1 reverse act)
C[C@H]1CN([C@@H](C)CO)C(=O)c2cccc(NC(=O)Nc3ccccc3)c2O[C@@H]1CN(C)Cc1ccc(C(=O)Nc2ccccc2N)cc1	ROS inducer 144, NOMO-1 viab 127
Cc1cccc(NC(=O)CN2C(=O)CC(C)S(=O)(=O)c3ccccc32)c1 (configuration not stated)	none (no result: MITF inh, YB-1 expr inh, NOMO-1 viab, PD-1 reverse act)
Cc1ccn2cc(CNS(=O)(=O)N(C)C)nc2c1	none (no result: MITF inh, YB-1 expr inh, NOMO-1 viab, PD-1 reverse act)
C[C@@H]1CCCCO[C@@H](CN(C)Cc2ccc(C(F)(F)F)cc2)[C@@H](C)CN([C@H](C)CO)C(=O)c2cc(NS(=O)(=O)c3ccc(Cl)cc3)ccc2O1	NOMO-1 viab 111
C[C@H]1CN([C@@H](C)CO)C(=O)Cc2cc(NC(=O)Nc3ccc(F)cc3)ccc2O[C@@H]1CN(C)Cc1ccc(-c2ccccc2)cc1	NOMO-1 viab 106
Cc1cc2nc(-c3ccc(C)c(NC(=O)COc4ccc([N+](=O)[O-])cc4)c3)oc2cc1C	NOMO-1 viab 94 (no result: YB-1 expr inh)
COC(=O)C1=C(O)/C(=C/c2ccc(O)cc2)SC1=Nc1ccccc1	ROS inducer 164 (no result: MITF inh, YB-1 expr inh, NOMO-1 viab, PD-1 reverse act)
CC1(C)CC(C)(c2ccccc2)c2cc(SC#N)ccc2N1 (configuration not stated)	ROS inducer 114, NOMO-1 viab 114
CCOC(NC(=O)Nc1ccc(Br)cc1)(C(F)(F)F)C(F)(F)F	NOMO-1 viab 108.5
CC(=O)[C@@]1(O)CCC2C3CCC4=CC(=O)CC[C@]4(C)C3CC[C@@]21C (some centres not stated)	ROS inducer 155.0 (no result: PD-1 reverse act)
Cc1noc(C)c1NC(=O)Nc1ccc2c(c1)C(=O)N([C@H](C)CO)C[C@@H](C)[C@@H](CN(C)S(=O)(=O)c1ccccc1)O2	none
Cc1ccc2ccc(C(Nc3ccccn3)c3ccc(Cl)c(Cl)c3)c(O)c2n1 (configuration not stated)	NOMO-1 viab 117 (no result: ROS inducer, YB-1 expr inh)
Cc1cc(C(=O)Nc2cccc3c2O[C@H](CN(C)Cc2ccc(C(=O)Nc4ccccc4N)cc2)[C@@H](C)CN([C@@H](C)CO)C3=O)n(C)n1	ROS inducer 189.2, NOMO-1 viab inconclusive
Cc1ccc(S(=O)(=O)N[C@@H](Cc2ccccc2)C(=O)CCl)cc1	ROS inducer 79, NOMO-1 viab 120 (no result: PD-1 reverse act)
CC(C)(C)c1ccc(S(=O)(=O)N2CCN(c3ccc([N+](=O)[O-])c(NCc4cccnc4)c3)CC2)cc1	ROS inducer 98 (no result: YB-1 expr inh)
O=C(NCc1ccccc1)c1ccc2c(c1)N(Cc1ccccc1)CCS2	none (no result: MITF inh, YB-1 expr inh, NOMO-1 viab, PD-1 reverse act)
COc1cccc(C=C2C(=O)c3ccccc3C2=O)c1OC(C)C	ROS inducer inconclusive, NOMO-1 viab 104
COc1cccc2sc(NC(=O)c3ccc(S(=O)(=O)N(C)C)cc3)nc12	none
CCOC(=O)c1nn(-c2ccccc2)c(C#N)c1NC(=O)c1nn(CC)cc1Br	ROS inducer 166.0, NOMO-1 viab 115.0
O=C(O)c1nccnc1C(=O)NC1CCN(Cc2c(F)cccc2Cl)CC1	none (no result: MITF inh, YB-1 expr inh, NOMO-1 viab, PD-1 reverse act)
C[C@H]1CN([C@@H](C)CO)C(=O)c2cccc(NC(=O)C3CCCCC3)c2O[C@@H]1CN(C)Cc1ccc(Oc2ccccc2)cc1	NOMO-1 viab 86 (no result: PD-1 reverse act)
C=C(CO)C(=O)O[C@H]1CC(=C)[C@@H]2CC(=O)[C@H](C)[C@@H]2[C@H]2OC(=O)C(=C)[C@@H]21	ROS inducer 121.8, NOMO-1 viab 106.7
CCOc1ccc(Nc2nc(C3(C)CC4(CC(C)(C)OC4=O)C(=O)O3)cs2)cc1 (configuration not stated)	none (no result: MITF inh, YB-1 expr inh, NOMO-1 viab, PD-1 reverse act)
COC(=O)c1ccc(NC(=O)CN(c2ccc(F)c(Cl)c2)S(C)(=O)=O)cc1	none (no result: YB-1 expr inh)
O=c1nc2c(-c3ccc(Cl)cc3)n[nH]n2c2ccccc12	none (no result: MITF inh, YB-1 expr inh, NOMO-1 viab, PD-1 reverse act)
C[C@@H]1CN([C@@H](C)CO)C(=O)c2cccc(NC(=O)Nc3ccc(F)cc3)c2O[C@@H]1CN(C)Cc1ccc(C(=O)Nc2ccccc2N)cc1	NOMO-1 viab 140
CCN(CC)c1c(C#N)c(SCC(=O)c2cccs2)cc2c1CCCC2	ROS inducer 91.7
c1ccc(-c2nn3c(Cn4cnc5ccccc54)nnc3s2)nc1	none (no result: ROS inducer, YB-1 expr inh, PD-1 reverse act)
CC(=O)c1cccc(NC(=O)CCN2C(=O)C3CC=C(Cl)CC3C2=O)c1 (configuration not stated)	none (no result: YB-1 expr inh)
COc1ccc(NC(=O)c2ccc(-c3ccc(-c4noc(C)n4)cc3C)cc2)cc1OCCN(C)C	NOMO-1 viab 115.4 (no result: PD-1 reverse act)
C[C@@H]1CN([C@H](C)CO)C(=O)c2cccc(NC(=O)C3CCCCC3)c2O[C@H]1CN(C)Cc1ccc(C(F)(F)F)cc1	NOMO-1 viab 104
Cc1ccc(S(=O)(=O)N(C)C[C@H]2Oc3ccc(NC(=O)Nc4ccc(C(F)(F)F)cc4)cc3C(=O)N([C@H](C)CO)C[C@@H]2C)cc1	NOMO-1 viab 126.0 (no result: PD-1 reverse act)
O=[N+]([O-])c1nn(-c2ccccc2)n(O)c1=NCc1ccco1	none (no result: YB-1 expr inh)
CC(C)=CCOc1cc(C)cc2oc(=O)cc(-c3ccccc3)c12	ROS inducer 84.1 (no result: MITF inh, YB-1 expr inh, NOMO-1 viab, PD-1 reverse act)
C[C@H](CO)N1C[C@H](C)[C@@H](CN(C)Cc2ccc(Oc3ccccc3)cc2)Oc2ccc(NC(=O)C3CCCCC3)cc2C1=O	ROS inducer 84
C[C@H](CO)N1C[C@H](C)[C@H](CN(C)Cc2ccc(C(=O)Nc3ccccc3N)cc2)Oc2c(NC(=O)Nc3ccc(C(F)(F)F)cc3)cccc2C1=O	none
CN(C)c1ccc(/C=N/NC(=O)CCCCCCC(=O)Nc2ccccc2O)cc1	none (no result: MITF inh, NOMO-1 viab, PD-1 reverse act)
COc1ccc(C(Nc2ccccn2)c2ccc3ccc(C)nc3c2O)cc1C (configuration not stated)	ROS inducer inconclusive (no result: YB-1 expr inh)
CCNc1nc(F)cc(=O)[nH]1	none
COc1cc(O)c2c(=O)c(OC)c(-c3cc(O)c(OC)c(OC)c3)oc2c1	none
C[C@@H]1CCCCO[C@H](CN(C)Cc2ccccc2)[C@@H](C)CN([C@H](C)CO)C(=O)c2cc(NC(=O)Nc3ccc(C(F)(F)F)cc3)ccc2O1	NOMO-1 viab 104.3 (no result: PD-1 reverse act)
O=C(COc1ccc(Cl)cc1)Nc1ccc2oc(-c3cccc(F)c3)nc2c1	none (no result: YB-1 expr inh)
